Test results as given in PubChem BioAssay (NCATS).
Records with an inconclusive call do not appear. Calls of active or inactive are those of the source. Unless noted, calls follow the shape of the dose curve; as a rule, active = well fitted curve in the direction sought with a large enough effect; inconclusive = small, poorly fitted or top-dose-only effect, or another doubt; inactive = no such curve, though single readings can be large; an effect the other way counts as inactive or inconclusive.

Legend:
[1] = target: Thyrotropin-releasing hormone receptor (Homo sapiens) (UniProt P34981); assay: qHTS for Small Molecule Agonists and Allosteric Enhancers of Human TRH Receptor: Validation Screen for Agonists (AID 493127;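 active = calcium activation more than 3 SD above the typical response in the agonist read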;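 also: intracellular calcium rise by fluo-8 fluorescence before TRH EC20 addition; 0% is about no effect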); conditions: TRH receptor agonist cell assay; at 2 µM; stronger effect = higher value
Outline: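 Compounds are added by online pintool to dye-loaded TRHR cells while fluorescence is recorded every second. A rise in calcium signal during the agonist read marks activation; a later 10 nM TRH addition (EC20) serves the separate enhancer mode.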

[2] = Nrf2 qHTS screen for inhibitors: Validation (AID 493153; active = well fitted inhibition curve with a large enough effect in the main read-out, with a control signal flat, not every such curve was filed as active); conditions: viability change: measured here: cytotoxicity max response
Outline: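 A549 ARE_Fluc, 5% FBS OPTI-MEM; cpd titration, 18-24 h, 37°C/5% CO2. Read 1: CellTiter-Fluor (Ex 405/Em 525), cytotox. Read 2: luciferase lum, Nrf2 activity.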

[3] = qHTS for Inhibitors of Cell Surface uPA Generation: Validation Assay (AID 493164);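 also: RAW 264.7 macrophage cells exposed to compound for 18 h; 0% is about no effect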
Outline: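 ATP-Lite luminescence read-out: ATP remains high when uPA activity-dependent LF translocation into the cytoplasm is blocked. RAW 264.7 cells, 18 h compound exposure at 37 C; 7-point titration, 2.45 nM to 38.3 uM final.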

[4] = Validation screen for small molecules that induce DNA re-replication in SW480 colon adenocarcinoma cells (AID 504364); also: 0% is about no effect
Outline: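 Image-based qHTS: compounds were incubated with SW480 cells for 48 hr, nuclei stained with Hoechst, and per-nucleus fluorescence intensity scanned to flag cells with excess DNA content.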

[5] = target: Peptidyl-prolyl cis-trans isomerase NIMA-interacting 1 (Homo sapiens) (UniProt Q13526); assay: qHTS Validation Assay to Find Inhibitors of Pin1 (AID 504536; active = well fitted inhibition curve with a large enough effect in the polarisation, with a control signal flat, not every such curve was filed as active; the % refers to the polarisation;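 also: 0% = full Pin1 enzyme wells and -100% = no-enzyme wells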)
Outline: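 Fluorescence polarization competition: compounds (titration) displace HiFluor-488-labeled Pin1-1b peptide from Pin1 (0.3 uM final) in pH 7.5 HEPES buffer with DTT, 10 min at room temperature; %Activity normalized to no-enzyme wells, curves fitted.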

[6] = target: Ubiquitin carboxyl-terminal hydrolase 1 (Homo sapiens) (UniProt O94782); assay: Inhibitors of USP1/UAF1: Pilot qHTS (AID 504865);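 also: rhodamine fluorescence freed from ubiquitin-rhodamine substrate followed over time; top concentration of the series differs between compounds; % is scaled to controls: 0 for no effect and ±100 for the full control effect; nearly all actives have a fitted effect of over 35% in size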
Outline: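 Kinetic fluorescence assay: 1nM USP1/UAF1, 15 min compound preincubation, then 150nM Ub-Rho; 480/540 nm.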

[7] = qHTS for Inhibitors of ATXN expression: Validation of Cytotoxic Assay (AID 588349); also: % is scaled to controls: 0 for no effect and ±100 for the full control effect
Outline: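 Titrated compounds are added to cultured HEK293 cells, which are then held at 37 degrees C for 72 hr; loss of intracellular ATP, measured with CellTiter Glo, indicates toxicity.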

[8] = qHTS for Inhibitors of ATXN expression: Validation (AID 588378); also: series mostly up to about 57 µM; % is scaled to controls: 0 for no effect and ±100 for the full control effect; nearly all actives have a fitted effect of over 75% in size
Outline: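 Validation of ATXN2 expression inhibitors uses a cell-based luciferase fusion reporter in HEK293 cells, with 24 h compound exposure and paired viability (fluorescence) and reporter (luminescence) end-point reads.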

[9] = target: Voltage-gated inwardly rectifying potassium channel KCNH2 (Homo sapiens) (UniProt Q12809); assay: qHTS Assay for Small Molecule Inhibitors of the Human hERG Channel Activity (AID 588834);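 also: U2OS cells transduced with hERG by BacMam; top concentration of the series differs between compounds; % is scaled to controls: 0 for no effect and ±100 for the full control effect; lower thallium flux fluorescence means stronger hERG block; nearly all actives have a fitted effect of over 50% in size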
Outline: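 Cells were infected with hERG-BacMam virus for 4 hrs at room temperature, grown overnight, then seeded at 2000/well. After dye loading and roughly 10 min compound treatment, thallium influx was triggered and fluorescence recorded.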

[10] = target: Glutaminase kidney isoform, mitochondrial (Homo sapiens) (UniProt O94925); assay: qHTS for Inhibitors of Glutaminase (GLS): LOPAC Validation (AID 624146);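 also: glutamate product detected by oxidase and peroxidase coupled Amplex red fluorescence gain; series mostly up to about 46 µM; % is scaled to controls: 0 for no effect and ±100 for the full control effect; nearly all actives have a fitted effect of over 60% in size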
Outline: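 Glutamate formation by hKGA was monitored fluorometrically using coupled glutamate oxidase, HRP and Amplex Red. Substrate was added as 1 mM L-glutamine solution; incubation was 30 min at RT after an initial read.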

[11] = qHTS of Trypanosoma Brucei Inhibitors: LOPAC Validation (AID 624147); also: 0% is about no effect
Outline: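 Assay buffer: 50 mM TEA pH 7.2, 100 mM KCl, 10 mM MgCl2, 0.05% BSA, 0.01% Tween-20. Pyruvate kinase from T. brucei plus substrate met compound, then ADP (130 uM final). Luminescence was read post 45 min RT.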

[12] = target: Glucagon-like peptide 1 receptor (Homo sapiens) (UniProt P43220); assay: qHTS of GLP-1 Receptor Agonists: LOPAC Validation (AID 624148);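 also: 0% is about no effect; higher luminescence signal means agonism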
Outline: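 HEK293 cells stably co-expressing a cAMP-responsive luciferase reporter and a hypersensitive GLP-1R were plated 12 h at 37 °C and exposed to compounds for 4-6 hr at 37 °C, 5% CO2. Luminescence was read 12 min after adding detection reagent.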

[13] = qHTS of Nrf2 Activators: LOPAC Validation (AID 624149); also: 0% is about no effect
Outline: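 Cells (AREc32_Fluc) are plated at 1000 per well in OPTI-MEM containing 5% FBS and left overnight. Compounds are pinned in and incubated 24 hr at 37 deg C, and firefly luciferase is detected with Steady-Glo.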

[14] = HTS Assay for Allosteric Antagonists of the Human D2 Dopamine Receptor: Hit Validation in HTRF (AID 624455);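 also: stable D1 dopamine receptor cell line scored for blocking the D1 response; % is scaled to controls: 0 for no effect and ±100 for the full control effect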
Outline: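 Inhibition of the D1-mediated response is measured by HTRF in cells that stably express the D1 dopamine receptor. Compounds reaching this step are hits from calcium-flux antagonism testing at EC80 dopamine in inducible Hek293 Trex D2 cells.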

[15] = target: Arylsulfatase A (Homo sapiens) (UniProt P15289); assay: qHTS screen for enhancers of Arylsulfatase A (ASA1): LOPAC Validation Assay (AID 720538); also: 0% is about no effect
Outline: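 First, ASA-I179S fibroblasts from an MLD patient adhered for 6 hrs. Next, compounds were added for 48h. Then pNCS substrate (0.5mM final) with lysis buffer reacted 14h at room temperature before NaOH stop and fluorescence measurement.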

[16] = qHTS for compounds that reverse cellular toxicity of Amyloid beta (A-beta) peptide in yeast: LOPAC Validation Assay (AID 720559);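 also: plate controls were DMSO for no effect and equimolar ferric chloride plus clioquinol rescue for full effect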
Outline: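 Activity is expressed relative to DMSO and an equimolar ferric chloride/clioquinol mix. Compounds were pinned into medium with A-beta-expressing yeast, grown 48 hr at 30 C, then read by absorbance at 600 nm.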

[17] = qHTS for Activators of Parkin Expression: LOPAC Validation Assay (NLuc Reporter) (AID 720572;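 also: 0% = DMSO and 100% = positive control compound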)
Outline: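 Cells harboring the Parkin-promoter coincidence reporter were treated for 24 h at seven concentrations. NLuc output was measured sequentially after the FLuc channel and scaled between DMSO and positive control values.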

Glucagon-like peptide 1 receptor (Homo sapiens), sequence (P43220 whole entry, looked up): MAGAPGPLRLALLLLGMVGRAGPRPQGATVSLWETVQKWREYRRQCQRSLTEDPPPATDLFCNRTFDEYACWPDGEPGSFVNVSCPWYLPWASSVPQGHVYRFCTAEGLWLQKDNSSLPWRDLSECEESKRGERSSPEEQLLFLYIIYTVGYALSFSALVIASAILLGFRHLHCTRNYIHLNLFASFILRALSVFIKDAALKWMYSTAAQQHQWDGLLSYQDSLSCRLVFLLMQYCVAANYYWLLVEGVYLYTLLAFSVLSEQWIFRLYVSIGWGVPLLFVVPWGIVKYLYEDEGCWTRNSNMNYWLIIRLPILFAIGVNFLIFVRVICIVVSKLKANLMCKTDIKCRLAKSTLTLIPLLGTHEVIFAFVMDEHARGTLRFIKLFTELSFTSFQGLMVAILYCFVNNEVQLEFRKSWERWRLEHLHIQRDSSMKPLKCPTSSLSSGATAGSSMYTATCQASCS
Thyrotropin-releasing hormone receptor (Homo sapiens), sequence (P34981 whole entry, looked up): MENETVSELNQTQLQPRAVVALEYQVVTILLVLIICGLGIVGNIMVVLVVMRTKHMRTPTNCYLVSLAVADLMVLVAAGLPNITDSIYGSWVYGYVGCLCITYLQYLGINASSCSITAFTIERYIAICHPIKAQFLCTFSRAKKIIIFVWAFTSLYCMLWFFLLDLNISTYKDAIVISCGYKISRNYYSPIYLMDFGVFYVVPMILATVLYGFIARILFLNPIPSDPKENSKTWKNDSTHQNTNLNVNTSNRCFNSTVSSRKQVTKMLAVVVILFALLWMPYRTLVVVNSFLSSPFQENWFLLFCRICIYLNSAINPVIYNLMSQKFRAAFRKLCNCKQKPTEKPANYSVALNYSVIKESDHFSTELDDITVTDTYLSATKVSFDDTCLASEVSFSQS
Glutaminase kidney isoform, mitochondrial (Homo sapiens), sequence (O94925 whole entry, looked up, canonical isoform): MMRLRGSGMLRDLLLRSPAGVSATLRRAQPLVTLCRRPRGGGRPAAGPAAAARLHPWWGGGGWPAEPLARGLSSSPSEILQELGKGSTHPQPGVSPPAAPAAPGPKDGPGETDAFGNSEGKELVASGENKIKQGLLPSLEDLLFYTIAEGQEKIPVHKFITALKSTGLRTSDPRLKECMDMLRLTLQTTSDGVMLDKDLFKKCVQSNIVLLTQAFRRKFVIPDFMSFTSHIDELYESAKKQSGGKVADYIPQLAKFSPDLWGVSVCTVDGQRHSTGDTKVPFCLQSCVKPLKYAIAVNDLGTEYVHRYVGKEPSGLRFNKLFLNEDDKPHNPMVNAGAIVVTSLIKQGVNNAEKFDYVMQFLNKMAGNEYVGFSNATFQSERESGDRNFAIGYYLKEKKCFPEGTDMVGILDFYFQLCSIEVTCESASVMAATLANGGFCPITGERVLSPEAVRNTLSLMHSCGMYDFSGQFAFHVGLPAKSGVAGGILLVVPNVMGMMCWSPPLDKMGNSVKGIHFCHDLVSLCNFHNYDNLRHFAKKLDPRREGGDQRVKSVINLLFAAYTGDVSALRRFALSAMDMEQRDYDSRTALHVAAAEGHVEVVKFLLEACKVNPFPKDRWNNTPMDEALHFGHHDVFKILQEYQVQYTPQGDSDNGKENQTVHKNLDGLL
Ubiquitin carboxyl-terminal hydrolase 1 (Homo sapiens), sequence (O94782 whole entry, looked up): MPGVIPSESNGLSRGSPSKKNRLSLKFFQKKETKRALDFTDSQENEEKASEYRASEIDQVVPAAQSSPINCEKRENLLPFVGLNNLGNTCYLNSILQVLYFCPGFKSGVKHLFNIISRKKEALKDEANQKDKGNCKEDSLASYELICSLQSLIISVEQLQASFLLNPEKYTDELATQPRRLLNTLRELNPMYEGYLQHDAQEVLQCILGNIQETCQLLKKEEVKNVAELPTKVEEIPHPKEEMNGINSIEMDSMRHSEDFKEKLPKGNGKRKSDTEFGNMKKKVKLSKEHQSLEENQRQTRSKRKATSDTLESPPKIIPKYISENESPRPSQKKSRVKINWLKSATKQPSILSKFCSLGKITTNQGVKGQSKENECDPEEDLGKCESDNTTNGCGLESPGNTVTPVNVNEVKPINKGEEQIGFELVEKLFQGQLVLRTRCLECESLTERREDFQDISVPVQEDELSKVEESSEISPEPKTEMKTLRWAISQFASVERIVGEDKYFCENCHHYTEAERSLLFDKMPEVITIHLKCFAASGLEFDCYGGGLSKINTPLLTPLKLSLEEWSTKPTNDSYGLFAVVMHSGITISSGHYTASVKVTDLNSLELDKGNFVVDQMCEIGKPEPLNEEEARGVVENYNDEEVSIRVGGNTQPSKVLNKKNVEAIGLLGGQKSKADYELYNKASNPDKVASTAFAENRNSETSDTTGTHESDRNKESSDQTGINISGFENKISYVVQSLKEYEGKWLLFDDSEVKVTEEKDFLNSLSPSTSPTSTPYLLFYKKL
Voltage-gated inwardly rectifying potassium channel KCNH2 (Homo sapiens), sequence (Q12809 whole entry, looked up): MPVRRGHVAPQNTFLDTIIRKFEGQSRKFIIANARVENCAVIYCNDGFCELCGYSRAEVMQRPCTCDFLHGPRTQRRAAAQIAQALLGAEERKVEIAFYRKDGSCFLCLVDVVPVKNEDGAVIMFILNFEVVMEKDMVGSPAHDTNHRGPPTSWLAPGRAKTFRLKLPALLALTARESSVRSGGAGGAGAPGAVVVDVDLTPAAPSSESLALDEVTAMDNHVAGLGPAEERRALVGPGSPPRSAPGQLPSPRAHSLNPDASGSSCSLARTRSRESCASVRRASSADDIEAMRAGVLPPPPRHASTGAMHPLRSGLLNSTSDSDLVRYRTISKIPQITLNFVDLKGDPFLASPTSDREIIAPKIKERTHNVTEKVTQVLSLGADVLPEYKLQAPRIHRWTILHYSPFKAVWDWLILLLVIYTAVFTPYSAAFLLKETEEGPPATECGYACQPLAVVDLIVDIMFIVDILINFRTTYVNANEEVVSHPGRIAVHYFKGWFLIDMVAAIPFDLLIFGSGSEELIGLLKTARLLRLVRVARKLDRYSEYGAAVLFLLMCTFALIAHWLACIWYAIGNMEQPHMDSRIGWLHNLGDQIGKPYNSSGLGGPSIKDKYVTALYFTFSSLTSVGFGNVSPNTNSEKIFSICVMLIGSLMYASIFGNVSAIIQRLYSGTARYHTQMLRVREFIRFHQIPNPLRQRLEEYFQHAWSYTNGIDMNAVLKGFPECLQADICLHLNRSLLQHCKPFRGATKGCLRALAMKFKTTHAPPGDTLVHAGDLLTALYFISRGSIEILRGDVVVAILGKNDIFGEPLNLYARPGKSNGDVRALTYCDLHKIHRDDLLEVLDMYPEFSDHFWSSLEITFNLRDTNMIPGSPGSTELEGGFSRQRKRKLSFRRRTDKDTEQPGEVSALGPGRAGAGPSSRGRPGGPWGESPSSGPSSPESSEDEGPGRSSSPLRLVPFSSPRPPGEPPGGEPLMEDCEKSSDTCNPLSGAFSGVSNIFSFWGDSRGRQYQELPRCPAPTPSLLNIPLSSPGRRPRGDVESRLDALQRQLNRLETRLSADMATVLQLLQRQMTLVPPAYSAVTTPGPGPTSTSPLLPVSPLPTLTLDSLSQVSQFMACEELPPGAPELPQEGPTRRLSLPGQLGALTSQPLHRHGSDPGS
Peptidyl-prolyl cis-trans isomerase NIMA-interacting 1 (Homo sapiens), sequence (Q13526 whole entry, looked up): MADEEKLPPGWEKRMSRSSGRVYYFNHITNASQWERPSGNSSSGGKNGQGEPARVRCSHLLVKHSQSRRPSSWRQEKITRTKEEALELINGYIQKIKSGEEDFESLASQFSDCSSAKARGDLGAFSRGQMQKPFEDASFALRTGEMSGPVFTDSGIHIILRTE
Arylsulfatase A (Homo sapiens), sequence (P15289 whole entry, looked up): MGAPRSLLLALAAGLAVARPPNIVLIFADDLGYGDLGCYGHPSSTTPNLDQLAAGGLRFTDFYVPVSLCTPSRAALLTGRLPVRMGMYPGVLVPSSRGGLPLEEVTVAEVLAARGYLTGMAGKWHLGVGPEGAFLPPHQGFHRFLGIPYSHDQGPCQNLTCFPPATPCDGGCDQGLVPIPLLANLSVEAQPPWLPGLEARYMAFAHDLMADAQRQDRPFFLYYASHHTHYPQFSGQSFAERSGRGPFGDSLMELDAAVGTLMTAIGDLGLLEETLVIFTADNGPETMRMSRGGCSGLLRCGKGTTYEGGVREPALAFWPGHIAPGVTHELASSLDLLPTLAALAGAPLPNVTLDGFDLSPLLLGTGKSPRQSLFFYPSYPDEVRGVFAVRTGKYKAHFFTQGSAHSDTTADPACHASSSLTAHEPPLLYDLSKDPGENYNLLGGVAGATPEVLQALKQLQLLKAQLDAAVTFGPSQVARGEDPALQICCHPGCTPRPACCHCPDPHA

Cc1cccc(/C=C/c2ccccc2)n1
inactive: activation [1] -7% | outcome [2] | outcome [3] | outcome [4] | Potency [5] | Potency [6] | Potency [7] | Potency [8] | Potency [9] | Potency [10] | outcome [11] | outcome [12] | outcome [13] | outcome [14] | Potency [15] | outcome [16] | outcome [17]
-2.71%: viability change [2]
